Here are results for 98 compounds from PubChem BioAssay AID1578 (Sanford-Burnham Center for Chemical Genomics, 2009).

Molecules are shown by their SMILES. Among all 290,000 compounds or so, about 3,000 (1%) were called active. Cut-off read from the data, not from the text of the source: active = inhibition mostly above about 36% (no sharp cut-off); inactive = mostly below about 34%. What follows is part of a selection rich in actives, with near analogues and random picks from the rest.

This test is described as follows: inhibition of NOD1-driven NF-kB reporter – cell-based, luminescence, uHTS, primary screen (AID 1578).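 Note: HEK-293T reporter cells stimulated with the NOD1 agonist gamma-tri-DAP.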 The conditions noted are these: NOD1-driven NF-kB luciferase reporter cells, at 4 µM, active compounds read high.
With `CCN(CC)C(=O)c1sc(NC(=S)N2CCN(C(=O)C3CCCO3)CC2)c(C(=O)OC)c1C` (stereo not drawn), the inhibition was 2.3% (inactive).

On to `COc1ccc(CCn2ccc(O)c(Cc3c(F)cccc3Cl)c2=O)cc1OC`, for which the inhibition is 55.5% (active). With `O=C(/C=C/c1ccccc1Cl)NCCc1ccc(F)cc1`, the inhibition was -61.3% (inactive). In the case of `COc1ccc(S(=O)(=O)N2CCC(C(=O)N[C@@H](C)C(=O)NCc3cccc(OC)c3)CC2)cc1`, the inhibition is -4.9% (inactive). As for `O=[N+]([O-])c1ccc(COc2ccc(-c3[nH]ncc3-c3ccc(Cl)cc3)c(O)c2)cc1`, the inhibition was 5.4% (inactive). For the compound `C=C1CCC[C@]2(C)C[C@H]3OC(=O)C(CN(Cc4ccc(OC)c(OC)c4)CC(C)O)[C@H]3CC12` (stereo partly drawn), the inhibition is 33.5% (active). The figure for `COc1cccc(/C=C(/C#N)c2ccc(Cl)cc2)c1OCc1cccc(C(=O)O)c1` is 14.4% (inactive); for `CC1CCCN(CC(=O)Nc2ccc(S(=O)(=O)N3CCCCCC3)cc2)C1` (stereo not drawn) it is -8.7% (inactive); for `CC(C)Oc1ccccc1/C=N/NC(=O)c1ccccc1Cl` it is 0.5% (inactive).

As to `COC(=O)c1ccc(CSc2cc(C)c3ccccc3n2)o1`, the inhibition was -55.1% (inactive).

`O=C(NCC(O)c1ccc2ccccc2c1)c1c(F)cccc1F` (stereo not drawn): the inhibition was -2.4% (inactive). The figure for `CC(C)(C)c1ccc(C(=O)Nc2ccc(CC(=O)O)cc2)o1` is 76.3% (active). In the case of `CCCCNC1=CC(=O)C(=O)c2ccccc21`, the inhibition was -7.1% (inactive).

Regarding `COc1cccc2cc(C(=O)NCc3ccc(C)cc3)c(=N)oc12`, the inhibition was 18.3% (inactive). Take `c1ccc(-n2c(SCC3CCCCO3)nnc2-c2cnccn2)cc1` (stereo not drawn): the inhibition was 11.8% (inactive). For `COc1ccc(OC(C)C(=O)N2CCCc3ccccc32)cc1` (stereo not drawn), the inhibition was -45.6% (inactive).

Turning to `O=C(OCCN1CCCCC1)c1ccc(Cl)cc1`, the inhibition is -7.2% (inactive).

Consider `CC1(c2cc([N+](=O)[O-])cc([N+](=O)[O-])c2)CC(C)(C)N(C(=O)c2ccccc2)c2ccccc21` (stereo not drawn), for which the inhibition was 4.5% (inactive). As for `O=C(NNC(=O)c1ccccn1)c1cccc([N+](=O)[O-])c1`, the figure is -43.1% (inactive); as for `COC(=O)N/N=C/c1c(C)c(C(=O)c2ccc(F)cc2)n2ccccc12`, -3.4% (inactive); as for `C/C(=N\NC(=S)NCc1ccccc1)c1ccc2ccccc2c1OC(F)F`, 48.2% (active). On to `CCc1oc2ccccc2c1C(=O)CCN1CCCCC1`, for which the inhibition was 39.5% (inactive). Consider `CNC(=S)N/N=C1\C(=O)c2cccc3cccc1c23`, for which the inhibition is 98.1% (active). On to `C=CCN(CC=C)C(=S)NC(=O)c1ccc(OC)c(Br)c1`, for which the inhibition was 30.4% (inactive). In the case of `O=C(NCc1nc(-c2ccc(C(F)(F)F)cc2)no1)Nc1ccc(F)cc1F`, the inhibition was 3.8% (inactive). Take `COc1ccc2nc(NCCCO)[nH]c2c1`: the inhibition is -28.1% (inactive).

With `COc1ccccc1N/C(N)=N/c1nc(CSc2ccc(C)cc2)cc(=O)[nH]1`, the inhibition is 53% (active).

Consider `CC(C)(C)c1cc(CCC(=O)NCCc2ccccn2)cc(C(C)(C)C)c1O`, for which the inhibition was -9.5% (inactive). On to `CCOC(=S)SCc1cn2ccc(C)cc2n1`, for which the inhibition was 8.3% (inactive).

On to `CC(NC(=O)CSc1nc2ccc(N)cc2s1)c1ccccc1` (stereo not drawn), for which the inhibition was -0.6% (inactive).

As to `CCCCS(=O)(=O)/C=C\C1C2C=CC(C2)C1S(=O)(=O)CCCC` (stereo not drawn), the inhibition was 6.2% (inactive). As for `Cc1ccc(Sc2nnc(Cc3ccccc3)c3ccccc23)cc1`, the figure is 70% (active); as for `COC(=O)c1cccc(NC(=O)Cn2nnc3ccccc32)c1`, -17.8% (inactive); as for `O=C(NC1CCCCC1)C1CCN(c2ncccn2)CC1`, -38.7% (inactive). The figure for `O=[N+]([O-])c1cccc(-c2ccc(/C=N/Nc3nc(N4CCCCC4)nc(N4CCCCC4)n3)o2)c1` is 34.4% (active); for `CCOc1ccc(C(=O)Nc2cccc3ncccc23)cc1Cl` it is 8.8% (inactive). Regarding `O=C(O)c1ccc(NC2=C(n3nnc4ccccc43)C(=O)c3ccccc3C2=O)cc1`, the inhibition is -3.8% (inactive). Regarding `C=CCn1c(SCCOc2ccc(OC)cc2)nnc1C(C)NC(=O)Cc1ccc(OC)cc1` (stereo not drawn), the inhibition is 74.9% (active). `Cc1ccc(Nc2nc(N)nc(CN3CCCCCC3)n2)c(C)c1`: the inhibition is -23.1% (inactive).

Regarding `Nc1nc(NCC(=O)O)nc(NCc2ccccc2)c1[N+](=O)[O-]`, the inhibition is -13.3% (inactive). Regarding `S=c1sc2c(Cl)ncnc2n1-c1ccccc1`, the inhibition is 69.8% (active). As for `CCOc1ccc(CNC(=O)CCCC(=O)n2ncc3cc(C)ccc32)cc1`, the figure is -10.4% (inactive); as for `Cc1ccc(NC(=O)Nc2cnc3ccccc3c2)cc1`, -44.8% (inactive); as for `COc1ccc(O)c(/C=C2/SC(=S)N(Cc3ccccc3)C2=O)c1`, -3.5% (inactive). In the case of `Cc1cc(NC(=O)CSc2nc(Cc3ccc(O)cc3)c(C)[nH]2)no1`, the inhibition is 29.2% (inactive). The figure for `Cc1ccc(NC(=O)CCCc2nc3ccccc3s2)c(O)c1` is -33.8% (inactive); for `CCN(CC(=O)Nc1ccccc1Br)C1CCCCC1` it is -38.4% (inactive). In the case of `O=C(CCN1C(=O)/C(=C\c2cccs2)SC1=S)Nc1ccccn1`, the inhibition is -42% (inactive). The figure for `Cc1nc(N2CCN(c3ccccn3)CC2)c2c(C)c(C(=O)Nc3ccc(F)cc3Cl)sc2n1` is 6.8% (inactive); for `NNC(=O)CSc1cccc2cccnc12` it is -24.8% (inactive). On to `COc1ccc(O)c(-c2[nH]ncc2C(=O)c2ccccc2C)c1`, for which the inhibition was 26.5% (inactive).

Take `O=C(Nc1ccc([N+](=O)[O-])cn1)c1ccc2c(c1)OCO2`: the inhibition is -49.4% (inactive). In the case of `Clc1cncc(Cl)c1N/N=C/c1ccccc1`, the inhibition was -10.5% (inactive).

In the case of `Cc1ccc(C)c(NC(=O)CCN2CC(C)OC(C)C2)c1` (stereo not drawn), the inhibition was -8.9% (inactive). Regarding `FC(F)(F)c1cc(Oc2ccc(Cl)cc2)ncc1-c1nnc(-c2ccc(Cl)cc2)o1`, the inhibition is -6.5% (inactive). As for `N#Cc1c(NC(=O)CSc2nnc(-c3ccccc3O)n2-c2ccccc2)sc2c1CCCC2`, the figure is -23.8% (inactive); as for `CCn1cc([N+](=O)[O-])c(C(=O)N2N=C(c3ccc4ccccc4c3)CC2c2ccccc2O)n1` (stereo not drawn), -40.2% (inactive).

As to `COc1cc2c3c(c1)C1(C(=O)N3C(C)(C)C=C2C)C(C#N)=C(N)Oc2cc(C)oc(=O)c21` (stereo not drawn), the inhibition is -10.4% (inactive). On to `COc1ccc(NS(=O)(=O)c2ccc(Br)cc2)cn1`, for which the inhibition was -35.5% (inactive).

As for `O=C(C[N+]1(CC#Cc2ccccc2)CCCCC1)c1ccccc1`, the inhibition is 47.4% (active). With `COC(=O)c1cn(-c2ccccc2)nc1-c1ccc(OC)cc1`, the inhibition was 47.5% (active). In the case of `CCCn1c(C)nc2cc(Cl)c(N3CCN(c4nc(-c5ccc(C)cc5)cs4)CC3)cc21`, the inhibition was 23.3% (inactive). The figure for `Cc1nc(CN(C)C(=O)c2cc(COc3c(F)cccc3F)on2)cs1` is -40.5% (inactive); for `Cc1ccc(/C=C2/Sc3ccccc3N(CC(=O)NCC3CCCO3)C2=O)cc1` (stereo not drawn) it is -4.1% (inactive); for `Cc1[nH]c(C)c(S(=O)(=O)NCc2ccc(Cl)cc2)c1C(=O)N1CCCC1` it is -23.5% (inactive). In the case of `CSc1ccccc1NC(=O)C1=CC(c2cccs2)=NS(=O)(=O)N1C`, the inhibition was 3.3% (inactive). On to `CCn1c(=O)c(C(=O)NCc2ccccc2)c(O)c2ccccc21`, for which the inhibition was -12.4% (inactive). As to `Cc1nc2ccc(Cl)cn2c1C(=O)NN`, the inhibition is -35.5% (inactive).

Turning to `O=C(Nc1ccc(Nc2ccccc2)cc1)C(Cl)Cl`, the inhibition is -5.4% (inactive). The figure for `CC(C)Cn1c(=O)c(C(=O)Nc2ccccc2S(N)(=O)=O)c(O)c2ccccc21` is -2.7% (inactive); for `O=C(c1ccc(Sc2cccc(Cl)c2)c([N+](=O)[O-])c1)N1CCN(c2ccccn2)CC1` it is -34.4% (inactive); for `Cc1cccc(OCc2nnc(SCc3nc4ccccc4c(=O)[nH]3)o2)c1` it is -16.2% (inactive).

Regarding `Cc1oc(-c2ccccc2Cl)nc1CN1CCCCC1CO` (stereo not drawn), the inhibition is -13.9% (inactive).

As to `COc1ccc(CNCCC(c2ccc(OC(C)C)cc2)c2ccccc2OC)cc1OC` (stereo not drawn), the inhibition was -0.9% (inactive). With `O=C1C(N2CCOCC2)=C(n2nnc3ccccc32)C(=O)c2ccccc21`, the inhibition was 101% (active). For the compound `COc1ccc(OC)c(NC(=O)COC(=O)/C=C/c2c(C)nn(C3CCS(=O)(=O)C3)c2Cl)c1` (stereo not drawn), the inhibition was -5% (inactive). As for `Cc1ccc(N2CC(C(=O)NC3CC3)CC2=O)cc1` (stereo not drawn), the figure is 17.9% (inactive). As for `N#C/C(=N\Nc1ccc(Cl)cc1)C(=O)c1ccsc1`, the figure is 75.6% (active). As for `CCC(C(=O)NC1CC(C)(C)NC(C)(C)C1)c1ccccc1` (stereo not drawn), the figure is -18.7% (inactive); as for `CC(C)n1c(O)c(N=NC(=O)CNC(=O)c2cccnc2)c2ccccc21`, -19.7% (inactive); as for `Cc1[nH]n(-c2ncc(-c3ccccc3)s2)c(=O)c1C(c1ccc(Br)cc1)C(C#N)C#N` (stereo not drawn), 32.7% (inactive). Turning to `COc1ccc(CCn2ccc(O)c(Cc3ccc(Cl)cc3)c2=O)cc1OC`, the inhibition was 3.1% (inactive). As to `O=C(Cc1n[nH]c(=O)[nH]c1=O)N/N=C/c1c(O)ccc2ccccc12`, the inhibition is -32.5% (inactive). In the case of `CC(=O)c1cccc(NC(=O)Cn2cnc(S(=O)(=O)N3CCOCC3)c2)c1`, the inhibition was -18.3% (inactive). As to `O=C(CSc1nc2ncc(Br)cc2[nH]1)c1ccc([N+](=O)[O-])cc1`, the inhibition is -15.6% (inactive). In the case of `O=C(NCCc1csc(-c2ccccc2)n1)c1ccccc1F`, the inhibition was 28.3% (active). With `Cc1cccc2sc(NC(=O)CSc3cn[nH]n3)nc12`, the inhibition is 19% (inactive). With `Cc1cc(/C=C2\SC(=S)N(Cc3ccco3)C2=O)c(C)n1-c1cccnc1`, the inhibition is 8.2% (inactive). As for `CCCC1S/C(=N/N=C/c2ccc(C)cc2)N(Cc2ccc(OC)cc2)C1=O` (stereo not drawn), the inhibition was 39.2% (inactive). Regarding `Cc1[nH]n(-c2ncc(-c3ccc(Cl)cc3)s2)c(=O)c1C(c1ccc(Cl)cc1)C(C#N)C#N` (stereo not drawn), the inhibition is 67.3% (active). For `CN1/C(=C/C(=O)CSc2ccccc2C(=O)O)C(C)(C)c2ccccc21`, the inhibition was 10.5% (inactive). Take `CCCn1c(=N)n(CC(O)c2ccco2)c2ccccc21` (stereo not drawn): the inhibition was 1.5% (inactive). As for `O=C(C1CCN(c2ccc(N3CCOCC3)nn2)CC1)N1CCN(c2ccc(F)cc2)CC1`, the inhibition is -18.2% (inactive). With `COc1ccc2[nH]c3c(c2c1)CCC/C3=N\N`, the inhibition was -3.8% (inactive). `O=C(CN1CCCC1)Nc1nnc(-c2cccs2)s1`: the inhibition was 74.9% (active). As for `Cc1nn(-c2ncc(C(F)(F)F)cc2Cl)c(=O)n1-c1c(F)cccc1F`, the figure is -38.4% (inactive). For `C/C(CC(=O)Nc1ccc2c(c1)OCCO2)=N\NC(=O)Cc1ccc(Cl)cc1`, the inhibition was -8.8% (inactive).

Take `Oc1ccc2ccccc2c1N=Nc1nccs1`: the inhibition was 106% (active).
